Several values for one entry are separate records, joined by “and”; a condition that tells them apart may be missing. Identical values can stand only once. Records with an inconclusive call do not appear. A number with no mark means an inactive call. Activity calls are given as the source filed them. Calls come from the whole dose curve; as a rule, active = well fitted cell-killing curve with a large enough effect in the repeat runs; inconclusive = weak or mixed curves, or effect the other way; inactive = flat fitted curve, though single readings scatter.
% is set by controls: 0 for no effect and ±100 for the full control effect; potency is the fitted concentration of half-maximal effect.

This experiment in a line: qHTS assay to identify small molecule antagonists of the estrogen related receptor signaling pathway with the pleiotropic PPARgamma coactivator (PGC) cell viability counter screen (AID 1224822). The note with it: ERR/PGC reporter cell line viability counter screen; series mostly up to 46.1 µM; viability change, negative = cytotoxic: at the top concentration. From the text: National Center for Advancing Translational Sciences [NCATS]
NIH Chemical Genomics Center [NCGC]
U.S. Environmental Protection Agency [EPA]
National Institutes of Environmental Health Sciences [NIEHS]
National Toxicology Program [NTP]
U.S. Food and Drug Administration [FDA]
Estrogen related receptors (ERRs), the first orphan nuclear receptors discovered, play an important role in the control of cellular energy metabolism. ERRs are required for high-energy production in response to the environmental challenges. The pleiotropic PPARgamma coactivator (PGC) is a major partner of ERR and a key regulator in energy homeostasis. Together they have been implicated in the etiology of metabolic disorders such as Type 2 diabetes and metabolic syndrome. ERR-alpha was also identified as an adverse marker for breast cancer progression; ERR-alpha-positive tumors have a poor prognosis. To screen and to identify environmental compounds that perturb the ERR and PGC/ERR signaling pathways could provide valuable information for potential therapeutic or preventive measures in the treatment of metabolic disease. To differentiate true PGC/ERR antagonists or agonist from cytotoxic substances, the assay is multiplexed with cell viability assay.
Tox21 Assay Protocol Summary:
The PGC/ERR cells were dispensed at 2,000 cells/5 ul/well in 1536-well white plates using a Multidrop dispenser. After the assay plates were incubated at a 37 C/5% CO2 incubator for 6 hours, 23 nL of compounds dissolved in DMSO, positive and negative controls or DMSO only was transferred to the assay plate by a pin tool. The plates were incubated at 37 C for 17.5 hours. 1 ul/well of CellTiter-Fluor reagent was added into the assay plates using a Flying Reagent Dispenser. After 30 min incubation at 37 C/5% CO2, the fluorescence intensity in the plates was measured using a ViewLux plate reader.
On to `CC(C)C(=O)c1c(C(C)C)nn2ccccc12`, for which the “viability change, negative = cytotoxic” value is 7.49%.
The same measure, in the same setting: the result for `O=C(O)CP(=O)(O)O` reads 3.95%.
Still for that read-out and setting: the result for `COc1nc(C)nc(Cl)c1NC1=NCCN1` reads 12.9%.
On the same count and under the same terms, the result for `NC(N)=Nc1nc(CSCC/C(N)=N/S(N)(=O)=O)cs1` reads 7.29%; that for `CC(=O)OCC1=C(C(=O)O)N2C(=O)[C@@H](NC(=O)Cc3cccs3)[C@H]2SC1`, -2.26%.
With `Cc1c(O)cccc1C(=O)N[C@@H](CSc1ccccc1)[C@H](O)CN1C[C@H]2CCCC[C@H]2C[C@H]1C(=O)NC(C)(C)C`, the Potency is 10.6 µM (active).
As for `CCn1cc(C(=O)O)c(=O)c2cc(F)c(N3CCNC(C)C3)c(F)c21` (stereo unspecified), the “viability change, negative = cytotoxic” value was -4.49%.
The same measure, in the same setting: the result for `NNCCc1ccccc1` reads 4.32%; that for `NC(Cc1ccc(Cl)cc1)C(=O)O` (stereo unspecified), 5.06%.
On to `CCN(CC)C(=S)SSC(=S)N(CC)CC`, for which the Potency was 386 nM (active) and 220 nM (active).
With `CC(C)(C)NCC(O)c1cc(O)cc(O)c1` (stereo unspecified), the “viability change, negative = cytotoxic” value was 10.4%.
Consider `N[C@@H]1CONC1=O`, for which the “viability change, negative = cytotoxic” value is 8.68%.
Still for that read-out and setting: the result for `NCCO` reads 4.18% [at 92.2 µM]; that for `NC(=Nc1ccccc1)Nc1ccccc1`, -6.74% [at 92.2 µM]; that for `c1ccc2c(c1)CCCC2C1=NCCN1` (stereo unspecified), 12.8%.
The same measure, in the same setting: the result for `O=C1NCC2(CCN(CCc3ccccc3)CC2)O1` reads 4.85%; that for `[Cl][In]([Cl])[Cl]`, -3.46% [at 92.2 µM]; that for `C1COC(NC(C2CC2)C2CC2)=N1`, 3.93%.
Consider `c1cnc2cc3c(cc2n1)C1CNCC3C1`, for which the “viability change, negative = cytotoxic” value is 9.97%.
Still for that read-out and setting: the result for `NC(N)=NC(=O)Cc1c(Cl)cccc1Cl` reads -10.4%; that for `CC(=O)N[C@@H](CS)C(=O)O`, -0.655%; that for `O=C1CC2(CCCC2)CC(=O)N1CCCCN1CCN(c2ncccn2)CC1`, 6.17%.
The same measure, in the same setting: the result for `CCCNC(C)C(=O)Nc1ccccc1C` (stereo unspecified) reads 8.69%.
The same measure, in the same setting: the result for `CNC1(C)C2CCC(C2)C1(C)C` (stereo unspecified) reads 17.6%.
Take `Cc1ccc(-c2cc(C(F)(F)F)nn2-c2ccc(S(N)(=O)=O)cc2)cc1`: the “viability change, negative = cytotoxic” value was -0.61%.
Still for that read-out and setting: the result for `CC(N)=O` reads 2.55%.
Same read-out and setting: the result for `NCCCCCC(=O)O` reads 7.82%; that for `CCN1CCCC1CNC(=O)c1cc(S(=O)(=O)CC)c(N)cc1OC` (stereo unspecified), 6.94%; that for `Cc1scc2c1N(C(=O)CN1CCN(C)CC1)c1ccccc1NC2=O`, 11.3%.
Same read-out and setting: the result for `CC1COc2c(N3CCN(C)CC3)c(F)cc3c(=O)c(C(=O)O)cn1c23` (stereo unspecified) reads 6.99%; that for `NC12CC3CC(CC(C3)C1)C2`, 7.73%.

Source of the values: PubChem BioAssay (Tox21).
